Sampled rows, rich in hits. Any-hit rate of the full collection: about 10%.
HEK cytotox = HEK 293 cell cytotoxicity; HEK 293 viability, ATP luminescence (CellTiter-Glo), 48-72 h; Potency, µM (titrated, usually from 115 µM), for the others: top-dose activity change, negative = cytotoxicity, actives largely listed as inhibitors; actives 6.6% (n = 94,000); AID 1345083; also: % is scaled to controls: 0 for no effect and ±100 for the full control effect; nearly all actives have a fitted effect of over 60% in size
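Cells seeded first (HEK 293, 250 cells/well), then compound added by pintool. Incubation ran 48 or 72 hr at 37 degree Celsius. CellTiter-Glo was added and luminescence imaged after 10 min at room temperature.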
3T3 cytotox = cytotoxic compounds in NIH 3T3 cells. NIH 3T3 viability, CellTiter-Glo ATP luminescence, 48-72 h. Potency, µM (top dose mostly 96.7 µM), for inactives: at the top dose activity change, negative = cytotoxicity, hits mostly inhibitors. actives 4.3% (n = 94,000); also: % is scaled to controls: 0 for no effect and ±100 for the full control effect; nearly all actives have a fitted effect of over 55% in size
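First NIH 3T3 cells are plated at 400 cells/well; next compound is pinned in; then plates incubate 48 or 72 hr at 37 °C; finally CellTiter-Glo is added and luminescence read after 10 min.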
FLuc inh-1 = blocks purified firefly luciferase enzyme activity. Potency, µM (top dose mostly 115 µM), hits mostly inhibitors. purified P. pyralis luciferase, luminescence, biochemical. P08659. actives 2.5% (n = 76,000); also: % is scaled to controls: 0 for no effect and ±100 for the full control effect; nearly all actives have a fitted effect of over 65% in size
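Biochemical qHTS: compound (6-point titration) added to 10uM D-luciferin plus 10uM ATP in Tris acetate pH 7.5 buffer with Mg, Tween-20 and BSA, then purified enzyme at 10nM; light output imaged.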
hNpr1 antagonist = human Npr1 receptor antagonism; actives 1.6% (n = 76,000); P16066; HEK293 hNpr1 GloSensor cGMP, ANP-stimulated luminescence; Potency, µM (series often up to 46.3 µM), for the others: at the top dose activity change, negative = inhibition, most hits filed as inhibitors; AID 1347048; calls by dose curve; also: % is scaled to controls: 0 for no effect and ±100 for the full control effect; nearly all actives have a fitted effect of over 60% in size
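Compound pre-incubated 30 min at room temperature on GloSensor-loaded HEK293 cells stably carrying hNpr1 and the pGS-40F cGMP biosensor. Stimulation uses hNppA at 0.1 nM final; luminescence is taken at baseline and 20 min post-agonist.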
GPT2 inhibitor = inhibitors of human GPT2 alanine aminotransferase | Potency, µM (top dose mostly 57.7 µM), without a hit: at the highest dose activity change, negative = inhibition, usual class: inhibitors | Q8TD30 | actives 0.25% (n = 100,000) | Recombinant GPT2, coupled pyruvate oxidase/HRP Amplex Red fluorescence | AID 1671188; also: % is scaled to controls: 0 for no effect and ±100 for the full control effect; nearly all actives have a fitted effect of over 60% in size
Target sequence (Q8TD30 whole entry, looked up): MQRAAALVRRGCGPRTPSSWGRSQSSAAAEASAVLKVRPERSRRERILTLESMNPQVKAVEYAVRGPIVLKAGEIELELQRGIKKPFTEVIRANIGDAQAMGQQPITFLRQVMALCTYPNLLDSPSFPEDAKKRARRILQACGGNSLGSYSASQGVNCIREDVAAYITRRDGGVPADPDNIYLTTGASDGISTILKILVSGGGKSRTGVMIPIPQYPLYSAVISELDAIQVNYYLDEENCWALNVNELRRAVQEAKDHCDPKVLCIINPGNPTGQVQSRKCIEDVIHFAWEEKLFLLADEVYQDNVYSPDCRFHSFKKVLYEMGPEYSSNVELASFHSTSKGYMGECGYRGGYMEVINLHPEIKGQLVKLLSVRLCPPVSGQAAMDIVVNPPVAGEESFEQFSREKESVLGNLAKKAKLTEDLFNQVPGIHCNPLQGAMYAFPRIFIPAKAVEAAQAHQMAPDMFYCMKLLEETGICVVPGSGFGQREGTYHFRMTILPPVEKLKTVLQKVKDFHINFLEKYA
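Inhibition is scored from Amplex Red fluorescence generated when pyruvate oxidase and HRP act on pyruvate released by GPT2. Reactions contain 10ng/uL enzyme, 250uM a-KG and 2mM L-alanine and run 30 min at room temperature.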
FLuc SDR -ATP = stabilizes firefly luciferase without ATP; shares compounds with FLuc inh-1; Purified FLuc-C-HiBiT, Nano-Glo HiBiT luminescence, no ATP; Potency, µM (top dose mostly 32.7 µM), for inactives: at the top dose activation (signal gain), usual class: activators; actives 7.8% (n = 1,300); AID 1963318; also: nearly all actives have a fitted effect of over 55% in size
FLuc SDR ATP = firefly luciferase binding stabilization, ATP added | purified FLuc-C-HiBiT + ATP, HiBiT complementation luminescence | shares compounds with FLuc inh-1 | Potency, µM (titrated, usually from 32.7 µM), for the others: top-dose activation (gain of signal), actives largely listed as activators | actives 8.7% (n = 1,300);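 also: signal reports ligand binding via conformational change of the enzyme rather than luciferase catalysis; % of control where 0% means no effect; nearly all actives have a fitted effect of over 55% in size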
FLuc inh-2 = inhibitors of firefly luciferase enzymatic activity. AID 1963320. purified FLuc-C-HiBiT enzyme, luciferin luminescence. shares compounds with FLuc inh-1. Potency, µM (highest dose often 32.7 µM), inactives show at the highest dose activity change, negative = inhibition, most hits filed as inhibitors. actives 42% (n = 1,300); also: % is scaled to controls: 0 for no effect and ±100 for the full control effect; nearly all actives have a fitted effect of over 70% in size
An asterisk follows results filed as active; i = inactive; ? = inconclusive; . = no result shown; [ ] = another dose, or the depositor's remark. Unless noted, calls follow the shape of the dose curve; as a rule, active = well fitted curve in the direction sought with a large enough effect; inconclusive = small, poorly fitted or top-dose-only effect, or another doubt; inactive = no such curve, though single readings can be large; an effect the other way counts as inactive or inconclusive. Potency is read from the fitted curve at half-maximal effect.

SMILES	HEK cytotox	3T3 cytotox	FLuc inh-1	hNpr1 antagonist	GPT2 inhibitor	FLuc SDR -ATP	FLuc SDR ATP	FLuc inh-2
COc1ccc(N2CC(c3noc(-c4ccc(Cl)cc4)n3)CC2=O)cc1 (stereo unspecified)	?	?	i	-1%	-19%	.	.	.
CC(C)CCNC(=O)c1ccc2c(c1)nc1n2CCCCC1	.	.	.	.	.	?	?	9.9µM*
O=C(O)c1ccccc1-c1nc2ccccc2s1	.	.	.	.	.	23%	14%	-15%
CCCCC(=O)Nc1cc(-c2nc3ccccc3s2)ccc1C	.	.	.	.	.	18%	10%	-6%
Fc1cccc(Nc2nc(-c3ccccc3)no2)c1	?	?	3.2µM*	?	3%	22%	19%	7µM*
O=C(NCCC1CCN(C(=O)Nc2cc(F)cc(F)c2)CC1)c1ccc(F)cc1	?	?	14µM*	-22%	1%	17%	11%	-18%
COc1ccc(-c2cc(=O)c3cc(OCC(=O)OC(C)C)ccc3o2)cc1	.	.	.	.	.	?	?	3.9µM*
CN1CCN(c2ccc(-c3cc4c(ccn4C)c(C(=O)NCCN4CCNC4=O)n3)cc2)CC1	?	?	4.5µM*	6%	1%	25%	16%	?
COc1ccc(OCC(=O)Nc2nc(-c3ccc(Br)cc3)ns2)cc1	.	.	.	.	.	14%	8%	-14%
COc1cccc(-c2ncc3c(n2)OCCN(Cc2ccccc2)C3=O)c1	?	?	2.8µM*	?	3%[88.5 µM]	24%[49.3 µM]	?	?
N#Cc1cccc(-c2c(C(=O)NCc3cccs3)nc3sccn23)c1	-17%	-26%	.	.	-21%	.	.	.
C[C@H](C(=O)N1CCOCC1)C1CC[C@@]2(C)Cc3sc(-c4ccccc4)nc3[C@@H](C)[C@@H]2[C@H]1O (stereo partly specified)	?	?	14µM*	-2%	3%	6.2µM*	?	3.5µM*
O=C(NCc1ccncc1)C1CCN(C(=O)c2ncn3c2COC(c2ccc(F)cc2)C3)CC1 (stereo unspecified)	7%	i	7.9µM*	1%	i	13%	?	?
Cc1cc(S(=O)(=O)N[C@H]2[C@H]3CCO[C@H]3[C@@H]2N2CCCCC2)n(C)n1	1%	-3%	i	0%	1%	.	.	.
O=S(=O)(c1ccccc1C(F)(F)F)N1CC(c2nc(Cc3ccccc3)no2)C1	?	-27%	i	-25%	?	.	.	.
CCc1ccc2nc(N3CCC(C(=O)O)CC3)sc2c1	.	.	.	.	.	2.5µM*	0.07µM*	0.035µM*
CCCCn1c(=O)c(C(=O)N2CCN(C(=O)Cc3ccc(F)cc3)CC2)nc2cccnc21	-7%	-13%	.	.	0%	.	.	.
Cc1nc(C2CC23CCN(S(=O)(=O)c2cccc(F)c2)CC3)no1 (stereo unspecified)	-7%	-33%	.	.	i	.	.	.
Cc1ccc(C)c(NS(=O)(=O)c2cc(C(=O)Nc3ccccc3-c3ccccc3)ccc2C)c1	.	.	.	.	-8%	.	.	.
COc1cccc(CNC(=O)c2nc3cccnc3n(C3CC3)c2=O)c1	-3%[172 µM]	-26%[138 µM]	.	.	3%[88.5 µM]	.	.	.
O=C(COc1ccc(F)cc1)Nc1cnc(-c2ccccc2)nc1	16%	-1%	i	-1%	-9%	.	.	.
COc1ccc(C(=O)Nc2ccc(-c3nc4ccccc4s3)c(Cl)c2)cc1Cl	.	.	.	.	.	14%	11%	-12%
c1ccc2cc(-c3nc(C4CCOC4)no3)ncc2c1 (stereo unspecified)	1%	-29%	2.5µM*	?	-33%	15%	?	?
O=C1OC(CN2CCOCC2)CN1/N=C/c1ccc([N+](=O)[O-])o1 (stereo unspecified)	.	.	.	.	i	.	.	.
CCOc1ccc(-c2cc3c(=O)n(CCNC(=O)c4cccc5[nH]ccc45)ccn3n2)cc1	22µM*	28µM*	7.9µM*	-27%	-12%	?	?	5.6µM*
SMILES	HEK cytotox	3T3 cytotox	FLuc inh-1	hNpr1 antagonist	GPT2 inhibitor	FLuc SDR -ATP	FLuc SDR ATP	FLuc inh-2
COc1cccc(-c2cccc(CCOc3cnc4c(ccn4CC(=O)O)c3)c2)c1	?	?	i	3%[70.6 µM]	?	.	.	.
O=C(NCCc1cccnc1)c1cccc2c1CCN2C(=O)Nc1ccc(F)cc1	45µM*	-28%	0.4µM*	11µM*	i	23%	0.35µM*	0.22µM*
COc1ccc(-c2noc(Nc3ccccc3)n2)cc1	?	-26%	1.1µM*	10µM*	i	30%	?	2.2µM*
Cn1ncc(N2CCCC(CC(=O)Nc3ccc(Cl)cc3)C2)cc1=O (stereo unspecified)	-35%	?	i	4%	i	.	.	.
Cc1ccc(-c2noc([C@@H]3Cc4nc[nH]c4CN3C(=O)Nc3cccc(F)c3)n2)cc1	79µM*	?	10µM*	?	-26%[88.5 µM]	16%[49.3 µM]	14%[49.3 µM]	?
COc1ccc(C2(C(=O)N[C@@H]3CN(c4ncccn4)C[C@H]3CN(C)C)CC2)cc1	i	3%	i	3%	-12%	.	.	.
COc1ccc(CCNC(=O)c2nc3sccn3c2-c2ccc(C(F)(F)F)cc2)cc1	-20%	?	.	.	?	.	.	.
COc1ncccc1-c1cnc2[nH]cc(CC(=O)Nc3ccccc3C)c2c1	?	?	i	-29%[70.6 µM]	?	.	.	.
CN(C)c1ccc(C(=O)N2CCCN(c3cc(-c4ccc(Cl)cc4)[nH]n3)CC2)cc1	?	?	i	?	-23%	.	.	.
CCCCCc1nn2cc(-c3ccccc3)nc2s1	.	.	.	.	.	?	?	0.62µM*
c1ccc(Nc2cc3c(cn2)CN(CC2CCOC2)CCN3)cc1 (stereo unspecified)	.	.	.	.	.	17%[49.3 µM]	11%[49.3 µM]	?
CC(C)C(=O)NC1CCCN(c2ccnc3ccnn23)C1 (stereo unspecified)	i	1%[138 µM]	.	.	i	.	.	.
CC(=O)N[C@@H]1C=C[C@@H](c2c(C)nn(-c3ccc(C(F)(F)F)cc3)c2C)C1	79µM*	89µM*	14µM*	?	-27%[88.5 µM]	16%[49.3 µM]	?	?
